Assay outcomes deposited in PubChem BioAssay by The Scripps Research Institute Molecular Screening Center.
SMARCA2 activ: SMARCA2 (BRM) function activators, primary screen, cell-based, luminescence, high throughput. MG213 cells, MMTV-luciferase reporter, dexamethasone, overnight. activation, % at 9.1 µM. actives 1% (n = 370,000); in the data active = activation above about 7.8%
KLK7 zymogen act: proKLK7 zymogen activators, primary screen, biochemical, fluorescence intensity; purified proKLK7, EDANS-DABCYL substrate fluorescence; 100% is mature enzyme control, 0% vehicle; activation, % at 7 µM; actives 0.9% (n = 370,000);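 active = activation above the mean of all tested compounds plus 3 SD, computed per campaign excluding outliers beyond control limits, cut at about 13% in these data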
Target sequence (P49862 whole entry, looked up): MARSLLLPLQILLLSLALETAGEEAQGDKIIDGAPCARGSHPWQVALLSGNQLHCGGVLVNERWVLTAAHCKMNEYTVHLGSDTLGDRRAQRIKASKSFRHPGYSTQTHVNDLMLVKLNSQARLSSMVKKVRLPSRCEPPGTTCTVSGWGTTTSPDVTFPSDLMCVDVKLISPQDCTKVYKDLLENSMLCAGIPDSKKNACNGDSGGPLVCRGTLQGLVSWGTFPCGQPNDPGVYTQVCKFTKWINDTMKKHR
bovine MsrA act: bovine MsrA enzyme activators, primary screen, biochemical, absorbance, HTS. Methionine sulfoxide reductase A (Bos taurus). purified bovine MsrA, absorbance read-out. activation, % at 10.6 µM. actives 0.3% (n = 360,000). AID 602163, 2012; in the data active = activation above about 7.5%
MsrA inh: bovine MsrA enzyme inhibitors, primary screen, biochemical, absorbance, HTS | actives 0.75% (n = 360,000) | Methionine sulfoxide reductase A (Bos taurus) | inhibition, % at 15.5 µM | purified bovine MsrA, absorbance read-out
MsrA inh confirm: bovine MsrA inhibitors, retest, confirmation, biochemical, absorbance, HTS | shares compounds with MsrA inh | purified bovine MsrA, absorbance read-out | inhibition, % at 15.5 µM | actives 41% (n = 2,300) | AID 651822, 2012;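 also: coupled to thioredoxin reductase with NADPH and selenocystamine and DMSO as substrate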
Hits are given with their value; 0 = inactive; - = not tested or not shown. Most compounds without a hit are left out; they make up all but 2.8% or so of the library. Rule as the data show it, unless noted: active = inhibition above about 4.5%; inactive = the rest.

SMILES	SMARCA2 activ	KLK7 zymogen act	bovine MsrA act	MsrA inh	MsrA inh confirm
O=C(O)c1ccc(N/N=C/c2c(F)cccc2Cl)cc1	0	0	0	6.5	0
O=C(Nc1ccc(C(=O)O)cc1)/C(=C\c1ccc2c(c1)OCO2)NC(=O)c1ccc(Br)o1	0	0	0	5.1	0
CCSc1nnc(NC(=O)c2cccs2)s1	0	0	0	5.2	0
Fc1ccc(/C=N/Nc2nc3ccccc3[nH]2)cc1F	0	0	0	0	-
COc1cccc(C2C(C(=O)c3ccco3)=C(O)C(=O)N2CCCN2CCOCC2)c1OC (configuration not stated)	0	0	0	4.7	0
COc1ccccc1N1C(=O)C2C(C(=O)c3ccccc3)=NN(c3ccc(C)cc3)C2C1=O (configuration not stated)	0	0	0	0	-
Cc1cc(SCC(=O)N2c3ccccc3NC(=O)CC2C)nc2ccccc12 (configuration not stated)	0	0	0	0	-
Cc1c(C(=O)N/N=C/c2ccc(N3CCOCC3)cc2)nc2ccccn12	0	0	0	5.7	5.8
CC(C)OC(=O)/C(=C/c1ccc2c(c1)c1ccccc1n2C)NC(=O)c1ccccc1	0	0	0	4.8	0
COc1ccc(C(=O)N/C(=C\c2cn(C)c3ccccc23)C(=O)NCCCN2CCOCC2)cc1	0	0	0	5.3	0
O=C(Cn1ccc(C(F)(F)F)n1)N/N=C/c1ccc(N2CCOCC2)cc1	0	0	0	5.2	0
CC(C)(C)c1ccc(-c2nnc(SCc3cccc4ccccc34)n2Cc2ccco2)cc1	0	0	-	-	-
COc1ccccc1NS(=O)(=O)c1cc([N+](=O)[O-])ccc1N/N=C/c1sc(N2CCOCC2)nc1-c1ccccc1	0	0	0	11	7.0
O=C(/C=C/c1cccs1)Nc1ccc([N+](=O)[O-])cc1	0	0	0	0	-
CC(OC(=O)Cc1c[nH]c2ccccc12)C(=O)Nc1ccccc1[N+](=O)[O-] (configuration not stated)	0	0	0	0	-
C/C(=N\NC(N)=S)c1ccc(Cl)s1	0	0	0	5.7	4.8
O=C(c1cc2c(s1)-c1ccccc1S(=O)(=O)C2)N1CCCC1	0	0	0	0	-
CCCN1CCCCC(NC(=O)c2c(F)cccc2F)C1=O (configuration not stated)	0	0	-	0	-
Cc1nc(/C=[N+](\[O-])C(C)(C)/C=N/O)n(O)c1C	0	0	0	6.7	4.6
CC(=O)Nc1cncc(-c2cccc(C(=O)NCCN(C)C)c2)n1	0	0	0	0	-
CC(=O)c1ccc(N2CCN(C(=O)c3ccc(Cn4c(=S)[nH]c5ccc(N6CCOCC6)cc5c4=O)cc3)CC2)cc1	0	0	0	5.0	4.8
COc1ccc2[nH]c(C(=O)N/N=C/c3ccc(O)cc3O)cc2c1	0	0	0	6.3	0
Cc1c(N=Nc2ccc(O)cc2)c(=O)n(-c2ccccc2)n1C	0	0	0	5.2	0
O=C(COCc1ccccc1)N1CC[C@H]2[C@H](CCCN2Cc2ccccc2)C1	0	0	-	-	-
O=C(O)c1ccc(NC2=C(n3nnc4ccccc43)C(=O)c3ccccc3C2=O)cc1	0	0	0	58	53
SMILES	SMARCA2 activ	KLK7 zymogen act	bovine MsrA act	MsrA inh	MsrA inh confirm
CN(Cc1ccccc1F)C(=O)Cn1c(-c2cncs2)nc2ccccc21	0	0	-	-	-
CCOC(=O)CNc1c(-c2ccc(OC)cc2)nc2ccc(Cl)cn12	0	0	0	0	-
Cc1ccc2nc(-c3ccc(NC(=O)CN4C(=O)NC(C)(c5ccc(OC(F)F)cc5)C4=O)cc3)sc2c1 (configuration not stated)	0	0	0	4.7	0
COc1ccc2cc(C(=O)N/N=C/c3cc(OC)c(OC)c(OC)c3)[nH]c2c1	0	0	0	5.8	6.4
CC1(Cc2ccccc2Cl)C(=O)Nc2ccc(OC(F)(F)F)cc21 (configuration not stated)	0	0	0	0	-
CC(=O)NC(C)(c1ccccc1)c1nc(-c2ccc(N(C)C)cc2)cs1 (configuration not stated)	0	0	0	0	-
C#CCN(Cc1cccc(F)c1)C(=O)c1nnc2c3ccccc3n(S(=O)(=O)c3ccc(C)cc3)c2n1	0	0	-	0	-
COc1cccc(/C=C2/SC(=O)N(CC(=O)N3CCc4ccccc4C3)C2=O)c1OCC(=O)O	0	0	0	4.8	0
CN=c1sc2c(n1C)C(=O)c1ccccc1C2=O	0	0	0	9.7	7.0
CC1Cc2ccccc2N1C(=O)c1cnc2sccn2c1=O (configuration not stated)	0	0	0	5.4	0
O=C(O)/C(=C\c1ccc(Cl)cc1)c1ccc(S(=O)(=O)N2CCCC2)s1	0	0	0	0	-
CC(=O)c1ccc(N2CCN(S(=O)(=O)c3c(C(=O)N4CCCC4)c(C)n(C)c3C)CC2)cc1	0	0	0	5.1	0
O=C(N/N=C/c1sc(=O)n(-c2ccccc2)c1Cl)c1ccncc1	0	0	0	7.5	4.8
COc1ccc(/C=N/NC(=O)c2cc3cc(OC)c(OC)cc3[nH]2)cc1	0	0	0	5.3	7.8
O=C(/C=C/c1ccco1)Nc1cc(Cl)ccc1C(=O)O	0	0	0	6.8	5.2
O=C(O)c1cccc(Cn2c(Cl)c(/C=N/NC(=O)c3cccc(O)c3)sc2=O)c1	0	0	0	0	-
Fc1cccc(/C=N/Nc2nc3ccccc3[nH]2)c1	0	0	-	4.7	0
COc1cccc(C(=O)O/N=C(\N)c2ccccn2)c1OC	0	0	0	0	-
O=C(O)CCNC(=O)/C(=C\C=C\c1ccccc1)NC(=O)c1ccccc1	0	0	0	6.8	0
Cc1ccc2nc(-c3ccc(NC(=O)COC(=O)c4cncc(Br)c4)cc3)sc2c1	0	0	0	0	-
Cc1ccc2nc(-c3ccc(SCC(=O)Nc4nc(C)cs4)nc3)[nH]c2c1	0	0	0	0	-
O=C(Nc1ccc(OC(F)(F)F)cc1)Nc1nc2ncccn2c1-c1ccc(C(F)(F)F)cc1	0	0	-	-	-
CNc1cncc(-c2ccc(OC)c(OC)c2)n1	0	0	0	0	-
COC(=O)[C@]12C[C@H](CC(=O)NCc3ccc(C)o3)C(=O)N(Cc3ccco3)C1=C[C@H](COCc1ccccc1)O[C@@H]2C	0	0	-	-	-
O=C(NCc1ccccc1Cl)c1csc(COCCO)n1	0	0	0	0	-
SMILES	SMARCA2 activ	KLK7 zymogen act	bovine MsrA act	MsrA inh	MsrA inh confirm
COC(=O)c1ccc(/C=N/NC(=O)c2cccc(F)c2)cc1	-	-	0	-	-
COc1cc2c(Cc3ccccc3)cncc2cc1O	0	0	0	0	-
COc1ccc(/C=N/NC(=O)c2ccc3nc[nH]c3c2)c(OC)c1OC	0	0	0	5.1	0
COCCOC(=O)C1=C(C)NC(=O)NC1c1cn(-c2ccccc2)nc1-c1cccs1 (configuration not stated)	0	0	0	0	-
CC1(C)CC(=O)C(C=Nc2ccc3cn[nH]c3c2)=C(O)C1	0	0	0	0	-
Cc1nnc(Nc2ccccn2)c2ccccc12	0	0	0	5.5	0
COC(=O)N1CCC[C@H]1c1cccc2[nH]cc(C)c12	0	0	-	-	-
Cc1ccc(N=Nc2c(N)nn(-c3ccccc3)c2N)cc1	0	0	0	5.0	0
